# Measurements: PMC7819943, “Rice protein-binding microarrays: a tool to detect cis-acting elements near promoter regions in rice”
# The full ranking holds about 39,000 sequences; the median of “fluorescence intensity (a.u.)” is about 4,300, and the highest 2% start at about 39,000. The entries come from a sample that favours the highest values as a whole.
# Target: T1, OsSMF1 (Oryza sativa, UniProt Q6ZLB0 1-436)
# T1 sequence: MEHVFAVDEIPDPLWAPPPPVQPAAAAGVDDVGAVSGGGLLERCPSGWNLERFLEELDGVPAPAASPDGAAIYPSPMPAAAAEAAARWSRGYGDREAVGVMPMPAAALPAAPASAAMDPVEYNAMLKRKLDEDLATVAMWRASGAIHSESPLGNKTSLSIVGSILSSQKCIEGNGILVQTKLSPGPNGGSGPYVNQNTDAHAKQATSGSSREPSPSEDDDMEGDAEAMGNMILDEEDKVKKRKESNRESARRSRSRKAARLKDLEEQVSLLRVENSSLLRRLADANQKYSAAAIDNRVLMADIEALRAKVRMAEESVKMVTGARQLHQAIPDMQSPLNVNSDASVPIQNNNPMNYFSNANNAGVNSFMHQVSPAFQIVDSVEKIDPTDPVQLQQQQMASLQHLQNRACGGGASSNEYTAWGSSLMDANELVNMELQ
# Experiment: protein-binding microarray (RPBM); PBS, 2% BSA, 51.3 ng/ul salmon testes DNA, 50 uM zinc acetate, 200 nM TF, 25 C, 1 h; high values mean tight binding
# Details: protein: recombinant; tags: N-terminal polyhistidine and DsRed monomer fusion (pET32a); chain copies: 2; label: CyDye5-dUTP incorporated in the synthesized complementary strand; 3' TTTTT single-stranded linker to array surface; dsDNA, one strand shown
# Method in brief: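 Transcription factors were made in E. coli BL21-CodonPlus as N-terminal fusions to a polyhistidine tag and DsRed, then purified on Ni–NTA. After primer extension with Cy5-dUTP and blocking with 2% BSA, a custom Agilent array was exposed for 1 h at 25 °C to 200 nM protein in PBS, 2% BSA, salmon testes DNA and 50 µM zinc acetate. Washed arrays were scanned on an Axon 4000B, and the binding signal is per-feature fluorescence intensity in arbitrary units.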
row,Sequence,binding signal
1,CGCTCTGCCGTCCGGCTCTCCGCGCGATGCTACGTGGCCGCGGAGTCACCTAGTGCAG,5480 fluorescence intensity (a.u.)
2,ATGCATGACAGCACACCACACATTGACACCACTGAGGCAGCGGAGTCACCTAGTGCAG,3260 fluorescence intensity (a.u.)
3,TCTCCATAAGAGCACCCACCAACTCAGCCTCTCCTCCCATCGGAGTCACCTAGTGCAG,3340 fluorescence intensity (a.u.)
4,CATAGCCCTCTGTCGCGGGCGCCGCTGTCCACCGTCCTCCCGGAGTCACCTAGTGCAG,43900 fluorescence intensity (a.u.)
5,CAGTGTTACATCATCGACCGGTTATCATCTTTGTTTCGATCGGAGTCACCTAGTGCAG,3580 fluorescence intensity (a.u.)
6,ACACCATGCGTATGATGCAATACCTATTGACTCCATTGAACGGAGTCACCTAGTGCAG,3380 fluorescence intensity (a.u.)
7,TAACATCATGTCTAGTTTGTTACCCTATCAAGACTAAAACCGGAGTCACCTAGTGCAG,42600 fluorescence intensity (a.u.)
8,GAAGGCGGCGGGGTGGCGAAGTGGCGAGGAGGAGACGGGGCGGAGTCACCTAGTGCAG,4910 fluorescence intensity (a.u.)
9,TATCCATGGTGTTTAACAATATATCACTGGATACACGTGTCGGAGTCACCTAGTGCAG,9700 fluorescence intensity (a.u.)
10,GGGCCCCGCAGGCGCAGGCGCAGCGGTACGCCGTCGTCGGCGGAGTCACCTAGTGCAG,54200 fluorescence intensity (a.u.)
11,GATTAATTGATTTATTTCTTTCTGCTTTACCCGGTCGCCACGGAGTCACCTAGTGCAG,19200 fluorescence intensity (a.u.)
12,CATTATCTAAGTTTCTTTACGTCATTATCTTCGTTTAATTCGGAGTCACCTAGTGCAG,3230 fluorescence intensity (a.u.)
13,GACAACCGAACACGTCGAGCCAGCGAATGATGAAACCCCACGGAGTCACCTAGTGCAG,31800 fluorescence intensity (a.u.)
14,TTGGATGACACAACAACATGTAAGGTTAGAAACGATATGTCGGAGTCACCTAGTGCAG,3990 fluorescence intensity (a.u.)
15,GGCCTGTCGTACAAGCCGCTTTGCTTGGGCATACAAGCAACGGAGTCACCTAGTGCAG,65100 fluorescence intensity (a.u.)
16,CTCATGTTGTTTGACGGTTTGACTCTCCTAGTTTATCATCCGGAGTCACCTAGTGCAG,3370 fluorescence intensity (a.u.)
17,TGGAGGGCAGTTTCGCTGACGTGGCGGTGTTGACCTAGTGCGGAGTCACCTAGTGCAG,34200 fluorescence intensity (a.u.)
18,TGAGGGCCGCCACGTCCTCATGGCCTCCGCCCCATCGGAGCGGAGTCACCTAGTGCAG,7660 fluorescence intensity (a.u.)
19,CCACGCTATCCCATGCGATTCGAGAAGGTTCCACACACACCGGAGTCACCTAGTGCAG,41300 fluorescence intensity (a.u.)
20,CTGCACTACGCCGCAGACGAACTGACGTGGTCGTATAAAACGGAGTCACCTAGTGCAG,5790 fluorescence intensity (a.u.)
21,TGGCGGTTTGGAAGGCGGTTTTGGCTGACGTGGCGTCTACCGGAGTCACCTAGTGCAG,43800 fluorescence intensity (a.u.)

row,Sequence,binding signal
1,AAGAACGCCTTCGCGTGGGCCGCCGTCATCGGGATGTGGACGGAGTCACCTAGTGCAG,3220 fluorescence intensity (a.u.)
2,TCCACCGTCTGCTACTGCTAGCGTGCTACTGTCTCGCTGACGGAGTCACCTAGTGCAG,3350 fluorescence intensity (a.u.)
3,CAAGGGAGGAGGGAGAAAGAAAAGGATGGGAGATTTGCTCCGGAGTCACCTAGTGCAG,3290 fluorescence intensity (a.u.)
4,GCTGCTGCACCACGTCCTTCCTCTTCCTCGCCCCACCACCCGGAGTCACCTAGTGCAG,6380 fluorescence intensity (a.u.)
5,CCAGCATCGCCGGCAGATCCACGTCGAGCATCGCGGCAGGCGGAGTCACCTAGTGCAG,5190 fluorescence intensity (a.u.)
6,TCTCGCTTAATGTTTTCTTTACACATACGATGCTTTAGATCGGAGTCACCTAGTGCAG,3790 fluorescence intensity (a.u.)
7,ATAGCCCGTCCTCTTCATGGACCACGGTGTACAGCTTGCTCGGAGTCACCTAGTGCAG,3980 fluorescence intensity (a.u.)
8,AACATGATTTAACAGGTAACAGTCGCCCATGCCATTCTTGCGGAGTCACCTAGTGCAG,3350 fluorescence intensity (a.u.)
9,TGAGCCACGCACTGAACACGACCGTTCGATCCCCTCAAGGCGGAGTCACCTAGTGCAG,3810 fluorescence intensity (a.u.)
10,CCGTCGCCGCCAAGCATCGAGCCGCCGGCCACAGCAGCCGCGGAGTCACCTAGTGCAG,42100 fluorescence intensity (a.u.)
11,AGACCACATAGAATGGAAGCGTCATCAGTTTCCACGCAATCGGAGTCACCTAGTGCAG,6480 fluorescence intensity (a.u.)
12,AGTGCATGCGTGTGCGCCTGCCTGCTTACTTCCATCTCGACGGAGTCACCTAGTGCAG,7880 fluorescence intensity (a.u.)
13,TTCGCTAACGCCGCGCGTCACGTAGACACGTACTACTAGCCGGAGTCACCTAGTGCAG,49600 fluorescence intensity (a.u.)
14,AAACATCAATTGTATTATCCTTGAAAAGAAGGCACATCACCGGAGTCACCTAGTGCAG,44800 fluorescence intensity (a.u.)
15,CGCCATGGGAGCACTCCCCATCTTGTCCTCTACCGCCGCGCGGAGTCACCTAGTGCAG,3250 fluorescence intensity (a.u.)
16,GCTTCGTGGGCCTCTCACTTGAGTCACTGGCACTCCATTCCGGAGTCACCTAGTGCAG,3570 fluorescence intensity (a.u.)
17,AGGGAAAAGAGGAGACGGGAGGAAAGGAACGGAGGAGATGCGGAGTCACCTAGTGCAG,3340 fluorescence intensity (a.u.)
18,GCTTGCTGCTGCTGCTGCTGATAGTTTAGCTTGAGAGAGCCGGAGTCACCTAGTGCAG,22700 fluorescence intensity (a.u.)
19,CACCCTTAAATCATATATGTGGTTTTAATATTTGGGGATGCGGAGTCACCTAGTGCAG,33200 fluorescence intensity (a.u.)
20,ACAAGTTGGAGCTACTTTCTTTTGAAATGACAGATCAACTCGGAGTCACCTAGTGCAG,3250 fluorescence intensity (a.u.)
21,TTCGTCATAGTGTGGAACGACACATCATGAAGATTAGAGACGGAGTCACCTAGTGCAG,3630 fluorescence intensity (a.u.)
